# Most compounds without a hit are left out; they make up all but 0.92% or so of the library.
# FEN1 inhibitor = human FEN1 inhibition; P39748; Recombinant FEN1 flap cleavage, fluorescence, 15 min; Potency, µM (top dose mostly 114 µM), for inactives: at the highest dose activity change, negative = inhibition, actives largely listed as inhibitors; hit rate 0.35% among 390,000; AID 588795; further: nearly all actives have a fitted effect of over 65% in size
#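 Quantitative HTS format: each compound was titrated, incubated with 10 nM nuclease for 15 min at room temperature, then challenged with flap substrate at 50 nM final. Signal change over 15 min gave concentration–effect curves.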
# RECQ1 helicase = RECQ1 (human) helicase inhibition; P46063; RECQ1 DNA unwinding, red fluorescence kinetic read; Potency, µM (series often up to 57.3 µM), for inactives: at the top dose activity, negative = inhibition, most hits filed as inhibitors; hit rate 0.54% among 240,000; AID 2549;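 further: plate controls were vehicle for no effect and no enzyme for full effect; nearly all actives have a fitted effect of over 30% in size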
# Target sequence (P46063 whole entry, looked up): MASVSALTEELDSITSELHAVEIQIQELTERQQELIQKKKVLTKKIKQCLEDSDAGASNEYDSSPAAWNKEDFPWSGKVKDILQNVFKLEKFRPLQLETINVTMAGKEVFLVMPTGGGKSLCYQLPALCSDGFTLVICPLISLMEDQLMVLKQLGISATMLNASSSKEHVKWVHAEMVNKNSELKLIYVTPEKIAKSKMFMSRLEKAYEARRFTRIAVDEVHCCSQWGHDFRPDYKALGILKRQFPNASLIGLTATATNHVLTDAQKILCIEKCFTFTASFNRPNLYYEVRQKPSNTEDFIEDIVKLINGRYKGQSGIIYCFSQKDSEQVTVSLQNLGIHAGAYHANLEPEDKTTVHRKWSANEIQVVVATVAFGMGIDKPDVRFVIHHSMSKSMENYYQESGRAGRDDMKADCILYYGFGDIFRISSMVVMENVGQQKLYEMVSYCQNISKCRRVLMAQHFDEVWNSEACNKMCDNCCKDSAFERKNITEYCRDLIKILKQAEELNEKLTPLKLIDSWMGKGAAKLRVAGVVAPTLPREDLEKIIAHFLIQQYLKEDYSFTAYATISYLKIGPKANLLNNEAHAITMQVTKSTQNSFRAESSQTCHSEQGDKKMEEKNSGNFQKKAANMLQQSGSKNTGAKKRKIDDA
#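 50 nM RECQ1T1 preincubated 15 min with compound in Tris pH 8.0 buffer with MgCl2, DTT, Tween-20 and 2.5 ug/ml poly(dI-dC); started with 200 nM TAMRA/BHQ-2 forked duplex and 2 mM ATP. Unwinding read as fluorescence (525/598 nm), two reads 2 h apart.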
# APE1 inh-1 = blocks human APE1 abasic DNA cleavage. P27695. recombinant APE1, TAMRA/BHQ-2 abasic DNA cleavage fluorescence. Potency, µM (doses to about 65.8 µM), for inactives: top-dose activity change, negative = inhibition, usual class: inhibitors. hit rate 0.35% among 350,000. AID 2517;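 further: plate controls were vehicle for no effect and reference inhibitor for full effect; nearly all actives have a fitted effect of over 55% in size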
#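 Measures dequenching upon AP-site incision of a 5'-TAMRA/3'-BHQ-2 THF-containing duplex, 50 nM; human APE1 0.75 nM after 15 min room-temperature exposure to compound; kinetic three-point read at one-minute spacing.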
# TDP1 block = blocks human tyrosyl-DNA phosphodiesterase 1. Potency, µM (doses to about 130 µM), for inactives: at the highest dose activity change, negative = inhibition, most hits filed as inhibitors. recombinant TDP1, AlphaScreen DNA substrate cleavage. hit rate 0.28% among 350,000. Q9NUW8; further: nearly all actives have a fitted effect of over 40% in size
#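 Steps: enzyme plus compound, 15 min RT; add biotin/phosphotyrosine-FITC oligonucleotide (15 nM final), react 5 min; add donor/acceptor beads (10 ug/ml final), 10 min; read AlphaScreen. Tdp1 at 1 nM final.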
# BLM helicase inh = inhibitors of human Bloom syndrome helicase BLM | Potency, µM (series often up to 56.1 µM), without a hit: at the top dose activity change, negative = inhibition, most hits filed as inhibitors | recombinant BLM DNA unwinding, fluorescence dequenching | hit rate 0.2% among 350,000 | AID 2528;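 further: plate controls were vehicle for no effect and no enzyme for full effect; nearly all actives have a fitted effect of over 35% in size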
# DNA dye displace = counter-screen for APE1 inhibitors: DNA dye displacement; shares compounds with APE1 inh-1; DNA fluorescent dye displacement counterscreen, fluorescence; Potency, µM (series often up to 28.5 µM), for the others: at the highest dose activity change, negative = inhibition, hits mostly inhibitors; hit rate 7% among 480; AID 2564;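 further: loss of thiazole orange fluorescence as the dye is displaced from duplex DNA; 0% = ThO with dsDNA and no compound and -100% = ThO without dsDNA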
# EndoIV counter = blocks E. coli endonuclease IV DNA cleavage | shares compounds with APE1 inh-1 | hit rate 4% among 560 | E. coli Endo IV, fluorogenic AP-site DNA cleavage | AID 2565 | Potency, µM (titrated, usually from 27.1 µM), inactives show at the top dose activity change, negative = inhibition, hits mostly inhibitors;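 further: plate controls were uninhibited enzyme wells for no effect and no enzyme buffer wells for full effect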
# APE1 inh-2 = confirmation of inhibitors of human APE1 endonuclease | shares compounds with APE1 inh-1 | purified APE1, fluorogenic abasic-site DNA cleavage | Potency, µM (top dose mostly 57.1 µM), inactives show at the highest dose activity change, negative = inhibition, hits mostly inhibitors | hit rate 44% among 750; further: nearly all actives have a fitted effect of over 30% in size
# APE1 FP = APE1 (human) DNA binding inhibition, fluorescence polarization; Potency, µM (titrated, usually from 28.5 µM), for inactives: at the top dose activity, negative = inhibition, usual class: inhibitors; APE1 binding to TAMRA-labelled double-stranded DNA, fluorescence polarization displacement; shares compounds with APE1 inh-1; hit rate 7% among 480
# * hit, by the source's call; i = inactive; ? = inconclusive; · = no result given; ! = not confirmed by another sample; [ ] = remark or other dose. The call rests on the fitted dose curve; in most records, active means well fitted curve in the direction sought with a large enough effect; inconclusive means small, poorly fitted or top-dose-only effect, or another doubt; inactive means no such curve, though single readings can be large; an effect the other way counts as inactive or inconclusive. Unless noted, on the % scale 0 is the no-effect control and ±100 the full control effect; potency means the concentration at half of the fitted maximal effect.
SMILES,FEN1 inhibitor,RECQ1 helicase,APE1 inh-1,TDP1 block,BLM helicase inh,DNA dye displace,EndoIV counter,APE1 inh-2,APE1 FP
O=C1/C(=C/c2ccco2)SC(=S)N1CC1CCCO1 (configuration not stated),-23%,22µM*,10µM*,-5%,-27%,-7%,-3%,7.9µM*,-12%
Cc1ccc(C2(O)C(=O)c3ccccc3C2=O)c(O)c1C,1%,?,3%,50µM*,-3%,·,·,?,·
N[C@H](C(=O)O)[C@H]1C[C@@H]1C(=O)O,·,-3%,-6%,5%[56.1 µM],·,·,-25%[57.1 µM],2.5µM*,·
CCc1ccccc1N(CC)C(=O)Cn1nc(Cc2ccncc2)c2ccccc2c1=O,-13%,·,·,6%,0%,·,·,·,·
NCCC[C@@H](CC(=O)N[C@@H]1CCCC[C@H]1C(=O)N[C@H](CC(=O)N[C@@H](CCC(=O)O)CC(=O)O)Cc1ccccc1)NC(=O)C[C@H](Cc1ccccc1)NC(=O)[C@@H]1CCCC[C@H]1N,·,1%,19%,6%,1%,·,·,·,·
O=C(O)c1cccc(-n2cccc2/C=C2\NC(=O)N(Cc3ccc(F)cc3)C2=O)c1,?,-28%,10µM*,?,-9%,-6%,-4%,10µM*,?
CCCCC(=O)O[C@]1(C(=O)CO)CCC2C3CCC4=CC(=O)CCC4(C)C3C(O)CC21C (some centres not stated),·,·,·,·,0%,·,·,·,·
O=c1c(-c2cc(O)c(O)c(O)c2)coc2cc(O)c(O)c(O)c12,·,1.3µM*,0.32µM*,0.28µM*,11µM*,·,7%[57.1 µM],0.4µM*,·
CCC(C)C(=O)OC1CCC=C2C=CC(C)C(CCC3CC(O)CC(=O)O3)[C@@H]21 (some centres not stated),·,-4%,·,9%[56.1 µM],-6%,·,·,·,·
CC1=CCC(C(=O)O)C(C(=O)Nc2ccc(-c3nc4ccc(C)cc4s3)cc2)C1 (configuration not stated),-2%,-26%,?,25µM*,-7%,·,·,-28%,·
Cc1cccc(CNc2ccnc(-c3ccccc3Cl)n2)c1,·,-6%,-5%,·,-10%,·,·,·,·
Cc1c(-c2ccc(Cl)cc2)oc(=O)c2c(N)n(-c3ccccc3)nc12,-9%,-10%,-7%,50µM*,?,·,·,?,·
COC/C=C/C1=CC2=CC(=O)C(C)(OC(=O)c3ccco3)C(=O)C2=CO1 (configuration not stated),·,28µM*,20µM*,-14%,-14%,?,?,?,13µM*
COC(=O)c1cc2oc(C)cc2n1Cc1ccccc1Cl,8%,·,·,7%,-6%,·,·,·,·
COC(=O)c1c(NC(=O)Cc2ccccc2)sc2c1C(C(=O)OC)CC2 (configuration not stated),-15%,-14%,31%,8%,-4%,·,·,·,·
Cn1cc(C2=C(c3ccc(Cl)cc3Cl)C(=O)NC2=O)c2ccccc21,?,?,?,1%,-4%,·,-9%[57.1 µM],25µM*,·
O=C1CCCC(O)=C1N=Nc1ccc2c(c1)OCO2,3%,-1%,-1%,8%,-1%,·,·,·,·
CC1CCCN(S(=O)(=O)c2ccc3c(c2)CCN3C(=O)CCC(=O)O)C1 (configuration not stated),18%,·,·,9%,0%,·,·,·,·
Clc1ccc(-c2csc(N/N=C/c3cccnc3)n2)c(Cl)c1,-11%,-14%,17%,79µM*,-13%,·,·,-22%,·
